# Screening results as filed in PubChem.
# SF-1 inh: inhibitors of human SF-1, primary screen, cell-based, CHO-K1, Gal4-SF-1 LBD, luciferase luminescence; Steroidogenic factor 1 (Homo sapiens), Q13285; inhibition, % at 10 µM; CHO-K1 Gal4-SF-1 LBD luciferase reporter; 65,000 tested, 0.55% active; AID 525, 2006;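 active means inhibition above the mean inhibition of all tested compounds plus 3 SD, cut at about 48% in these data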;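 further: 0% = SF-1 transfected cells with DMSO and 100% = mock-transfected cells lacking SF-1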
# Target sequence (Q13285 whole entry, looked up, the tested form may be a part): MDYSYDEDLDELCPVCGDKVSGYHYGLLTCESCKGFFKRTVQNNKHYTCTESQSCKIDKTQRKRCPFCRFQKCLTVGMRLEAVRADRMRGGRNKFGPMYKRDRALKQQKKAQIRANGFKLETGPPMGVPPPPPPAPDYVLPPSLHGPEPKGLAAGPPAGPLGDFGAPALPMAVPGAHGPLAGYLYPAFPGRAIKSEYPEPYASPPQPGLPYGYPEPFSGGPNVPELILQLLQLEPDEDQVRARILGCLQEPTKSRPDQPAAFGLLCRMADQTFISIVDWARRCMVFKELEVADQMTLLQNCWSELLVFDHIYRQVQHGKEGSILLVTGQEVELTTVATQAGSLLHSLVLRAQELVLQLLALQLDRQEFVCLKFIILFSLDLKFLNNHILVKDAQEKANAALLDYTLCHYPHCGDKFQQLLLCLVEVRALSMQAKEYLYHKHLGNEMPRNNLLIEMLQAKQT
# * marks the source's active call; other numbers are inactive results. The entries come from a sample that favours hits as a whole.
SMILES,SF-1 inh
O=C(COC(=O)Cn1cnc2ccccc21)NCCC1=CCCCC1,-4
CN(C)c1ccc2c(c1)OC(N)=C(C#N)C2c1cccc(F)c1 (configuration not stated),56*
CCN(CC)c1ccc(NC(=O)c2ccccc2F)cc1,-74
Cc1cccc(-c2nnc(-c3ccccc3)o2)c1,-60
COCCn1c(SCC(=O)c2ccccc2)nc2c(c1=O)SC(C)C2 (configuration not stated),3
CN1C(=O)c2ccc(C(=O)NC3CCCCC3)cc2C1=O,-6
O=C(O)c1cccc(OCc2ccccc2Cl)c1,-80
O=C(CN1CCOc2ccccc21)NC1CC1,-20
Clc1ccc(C2=Nn3c(nnc3-c3cccnc3)SC2)s1,6
O=C(NCCN1CCOCC1)c1nn2c(c1Cl)NC(c1ccccc1)CC2C(F)(F)F (configuration not stated),-4
CCOC(=O)c1ccc(NS(=O)(=O)c2ccc3[nH]c(=O)[nH]c3c2)cc1,-6
CN(Cc1nc(-c2ccccn2)no1)S(=O)(=O)c1ccc(Cl)cc1,-4
CC(C)(C)c1cc(CN2CCCC(O)C2)c(O)c(C(C)(C)C)c1 (configuration not stated),14
Cn1ccc(C(=O)OCC(=O)c2ccccc2)n1,-5
c1ccc(-c2noc(-c3ccc4ccccc4c3)n2)nc1,91*
O=C(CCCC(=O)N(CC(=O)NC1CCCCC1)Cc1ccc2c(c1)OCO2)Nc1ccccn1,6
Nc1c(C(=O)Nc2ccc(Cl)cc2)oc2ccccc12,-106
Oc1ccc(N2CCN(c3ncnc4sc5c(c34)CCC5)CC2)cc1,50*
COc1ccc(-n2c(=S)[nH]c3cc(C(=O)NCCCN4CCCC4=O)ccc3c2=O)cc1,-8
COc1ccc(C2CC(C(F)(F)F)n3nc(C(=O)NCc4cn(C)nc4C)c(Cl)c3N2)cc1 (configuration not stated),20
COCCn1c(SCCN2CCCCC2)nc2ccccc2c1=O,-7
CCCCNC(=O)c1nnn(-c2ccccc2)c1N,-67
c1ccc2nc(-c3nc4ccccc4[nH]3)ccc2c1,67*
COc1ccc(Cl)c(Cn2c(NCc3ccco3)nc3c2c(=O)n(C)c(=O)n3C)c1,49*
Cc1ccccc1NC(=O)C1CC(=O)N(c2ccccc2F)C1 (configuration not stated),16
SMILES,SF-1 inh
Cc1cnc(NC(=O)c2ccco2)s1,-53
O=C(Cc1ccc(Cl)cc1)Nc1ccc(-c2nnc(-c3ccco3)o2)cc1,53*
O=C(O)c1cccc(COc2ccc(CO)cc2Cl)c1,94*
CCn1c(SCC(=O)Nc2nc3c(s2)CCCC3)nc2c1c(=O)n(C)c(=O)n2C,11
C=C(C)CSc1nnc([C@H](CCSC)NC(=O)OC(C)(C)C)o1,-8
COC(=O)C1=C(CSc2nnnn2C)NC(=O)NC1c1cc(C)ccc1C (configuration not stated),3
C(=N\n1cnnc1)/c1cn(Cc2ccccc2)c2ccccc12,6
CCN=C1SC(C(=O)Nc2cccc(OCC)c2)CC(=O)N1CC (configuration not stated),24
CC1(C)CNC(=O)C=C(c2ccccc2)C1,-1
Cn1c(NC(=O)CCc2ccccc2)cc(=O)n(C)c1=O,-56
O=C(c1ccccc1)c1c[nH]c2cc3c(cc2c1=O)OCCO3,-50
CCC(C)NC(=O)CCNS(=O)(=O)c1ccc(Br)cc1 (configuration not stated),1
Cn1c(=O)oc2cc(S(=O)(=O)N3CCC(N4CCCCC4)CC3)ccc21,26
COCCNC(=O)c1ccc2ccccc2n1,-8
Cc1ccc(-n2c(C)nc3oc4ccccc4c(=O)c3c2=O)cc1,-18
COC(=O)C1=C(CN2CCCc3ccccc32)NC(=O)NC1c1ccc(F)cc1 (configuration not stated),75*
O=C(O)Cc1ccc2[nH]c3ccc(CC(=O)O)cc3c2c1,7
CCN(CC)Cc1c[nH]c2c(C(=O)OC)cccc12,-9
COc1cccc2cc(C(=O)C3=C(O)C(=O)N(CCN4CCOCC4)C3c3cccs3)oc12 (configuration not stated),13
COCCCN=CC1=C(O)CC(C)(C)CC1=O,12
COc1ccc(OC)c(NS(=O)(=O)c2ccc(N3CCCC3=O)cc2)c1,53*
Cc1ccc(C)c(CN2CCCNC2=O)c1,11
CC(C)CCSc1nc(N)c(C#N)cc1C#N,-3
COc1cc(C2C3C(=O)N(Cc4ccccc4)C(=O)C3ON2c2ccccc2)cc(OC)c1O (configuration not stated),-1
Cc1ccc(C(=O)/C=C/Nc2ccccn2)cc1,83*
Cn1c(=O)c2c(nc(CN3CCN(C(=O)c4ccco4)CC3)n2Cc2ccc(F)cc2)n(C)c1=O,-12
Cc1nnc(SC(=O)N2c3ccccc3Sc3ccccc32)s1,65*
O=C1/C(=C/Nc2ccc3c(c2)OCO3)CCc2ccccc21,74*
CC1(C)Cc2c(c(-c3ccccc3)nc(N3CCCC3)c2C(N)=O)CO1,8
